According to PubChem BioAssay AID602248 (The Scripps Research Institute Molecular Screening Center, 2012):
The campaign covered roughly 360,000 compounds. About 1,700 (0.47%) were called active. No stated cut-off is given here; in the data, active means activation above about 15%; inactive means the rest. For the sample, actives were picked, then their nearest neighbours and some compounds at random.

test: counter-screen for M1 agonists: effect in parental CHO-K1 cells (AID 602248); conditions: Fluo-8 calcium fluorescence, at 3 µM, hits give high values;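 further: untransfected CHO-K1 host cells lacking M1 receptor as counterscreen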

Compound | activation
CNC(=O)Nc1ccc(C(O)(C(=O)OC)C(F)(F)F)cc1 (stereo not given) | 1.17% (inactive)
N=c1ccccn1Cc1ccccc1 | 15.6% (active)
CC(C)N(CC#CCC1(O)c2ccccc2-c2ccccc21)C(C)C | 0.55% (inactive)
CCCCCCCCCCCCn1ccc(=N)cc1 | 31.4% (active)
CCN1CCN(c2nc3c(c(=O)[nH]2)CCC3)CC1 | 0.18% (inactive)
Cc1cc(C(=O)OCC(=O)Nc2c(F)cccc2F)c(C)n1C1CC1 | 0.33% (inactive)
CN(C)C(=O)Oc1ccc(OCc2cccc[n+]2C)cc1 | -0.29% (inactive)
CCCn1c(C(=O)c2ccccc2OC)nc2ccccc21 | -0.18% (inactive)
O=C(CCNS(=O)(=O)c1ccccc1)Nc1ccc(Cl)cc1C(=O)c1ccccc1 | 16% (active)
CN1CCN(C(=S)SCC(=O)Nc2ccc(Cl)cc2C(=O)c2ccccc2)CC1 | 3.53% (inactive)
COC(=O)C1=C(c2cccc(OCc3ccccc3)c2)C[C@@H]2CC[C@H]1N2C(=O)NNCc1ccccc1 | 0.39% (inactive)
O=C1NC(=O)C(CCc2ccccn2)(Cc2cccc(Cl)c2Cl)C(=O)N1c1ccc(Br)cc1 (stereo not given) | 4.3% (inactive)
CCOC(=O)CC1=C(C(=O)OCC)C2(C(=O)N1)C(C(=O)OC)=C(N)Oc1ccccc12 (stereo not given) | -0.01% (inactive)
CC1=C2C(=O)C3C(CC=C4CC(OC5OC(O)C(O)C(O)C5CO)CCC43C)C2CCC12OC1CC(C)CNC1C2C (stereo not given) | 1.23% (inactive)
O=C(COC(=O)c1ccccc1)Nc1ccc(Cl)cc1C(=O)c1ccccc1 | 0.05% (inactive)
